Source: ChEMBL document CHEMBL2218924, “A broad activity screen in support of a chemogenomic map for kinase signalling research and drug discovery” (Biochem J, 2013)

What was measured:
[1] = biological target: Myosin light chain kinase, smooth muscle (Homo sapiens) (UniProt Q15746); settings: at 1 µM
[2] = biological target: Myosin light chain kinase, smooth muscle (Homo sapiens) (UniProt Q15746); settings: at 10 µM
[3] = biological target: Mitogen-activated protein kinase kinase kinase 9 (Homo sapiens) (UniProt P80192); settings: at 1 µM
[4] = biological target: Mitogen-activated protein kinase kinase kinase 9 (Homo sapiens) (UniProt P80192); settings: at 10 µM
[5] = biological target: Serine/threonine-protein kinase MRCK alpha (Homo sapiens) (UniProt Q5VT25); settings: at 1 µM
[6] = biological target: Serine/threonine-protein kinase MRCK alpha (Homo sapiens) (UniProt Q5VT25); settings: at 10 µM
[7] = biological target: Serine/threonine-protein kinase MRCK beta (Homo sapiens) (UniProt Q9Y5S2); settings: at 1 µM
Serine/threonine-protein kinase MRCK beta (Homo sapiens), sequence (Q9Y5S2 whole entry): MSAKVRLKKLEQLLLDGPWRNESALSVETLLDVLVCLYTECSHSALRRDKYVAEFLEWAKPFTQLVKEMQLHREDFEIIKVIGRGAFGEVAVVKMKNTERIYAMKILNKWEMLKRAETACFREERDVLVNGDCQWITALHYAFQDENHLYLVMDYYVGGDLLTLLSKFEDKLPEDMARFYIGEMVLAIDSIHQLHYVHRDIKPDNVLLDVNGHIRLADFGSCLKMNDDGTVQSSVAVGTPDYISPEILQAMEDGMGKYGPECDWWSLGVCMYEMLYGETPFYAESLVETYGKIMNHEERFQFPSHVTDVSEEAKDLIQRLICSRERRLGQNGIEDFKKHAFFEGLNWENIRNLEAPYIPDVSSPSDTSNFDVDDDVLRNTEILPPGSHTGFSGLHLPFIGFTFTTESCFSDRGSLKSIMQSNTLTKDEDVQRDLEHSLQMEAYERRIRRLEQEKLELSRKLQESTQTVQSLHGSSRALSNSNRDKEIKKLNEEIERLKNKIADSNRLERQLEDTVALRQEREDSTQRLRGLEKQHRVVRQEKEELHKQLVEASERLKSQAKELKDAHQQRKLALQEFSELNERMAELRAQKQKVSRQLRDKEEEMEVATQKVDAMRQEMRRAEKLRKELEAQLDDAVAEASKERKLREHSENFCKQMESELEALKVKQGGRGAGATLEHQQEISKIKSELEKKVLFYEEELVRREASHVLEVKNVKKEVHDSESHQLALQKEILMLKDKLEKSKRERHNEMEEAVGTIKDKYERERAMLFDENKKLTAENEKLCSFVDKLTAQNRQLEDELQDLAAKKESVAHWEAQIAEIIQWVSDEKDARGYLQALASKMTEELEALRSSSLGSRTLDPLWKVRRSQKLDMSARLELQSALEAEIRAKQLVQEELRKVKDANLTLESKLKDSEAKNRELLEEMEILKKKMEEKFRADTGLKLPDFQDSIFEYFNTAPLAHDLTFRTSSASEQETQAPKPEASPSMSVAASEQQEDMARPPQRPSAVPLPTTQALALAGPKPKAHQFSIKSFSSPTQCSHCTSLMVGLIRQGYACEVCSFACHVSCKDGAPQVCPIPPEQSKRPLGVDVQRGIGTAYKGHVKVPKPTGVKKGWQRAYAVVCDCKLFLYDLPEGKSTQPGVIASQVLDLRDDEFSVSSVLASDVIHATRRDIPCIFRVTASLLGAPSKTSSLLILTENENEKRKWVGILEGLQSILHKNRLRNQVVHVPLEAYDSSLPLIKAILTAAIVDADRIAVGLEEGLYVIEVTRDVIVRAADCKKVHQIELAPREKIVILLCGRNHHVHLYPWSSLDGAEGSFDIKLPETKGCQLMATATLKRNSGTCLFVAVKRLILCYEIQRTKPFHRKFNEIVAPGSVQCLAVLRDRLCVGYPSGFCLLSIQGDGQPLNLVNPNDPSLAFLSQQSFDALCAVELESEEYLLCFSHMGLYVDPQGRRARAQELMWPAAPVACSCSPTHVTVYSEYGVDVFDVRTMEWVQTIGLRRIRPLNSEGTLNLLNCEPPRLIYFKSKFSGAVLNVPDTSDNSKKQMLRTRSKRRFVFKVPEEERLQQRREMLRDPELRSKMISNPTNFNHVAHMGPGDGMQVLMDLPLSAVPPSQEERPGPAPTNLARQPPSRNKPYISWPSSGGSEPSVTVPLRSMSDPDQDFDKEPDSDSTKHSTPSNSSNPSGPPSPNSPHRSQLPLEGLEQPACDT

[8] = biological target: Serine/threonine-protein kinase MRCK beta (Homo sapiens) (UniProt Q9Y5S2); settings: at 10 µM
[9] = biological target: Ribosomal protein S6 kinase alpha-5 (Homo sapiens) (UniProt O75582); settings: at 1 µM
[10] = biological target: Ribosomal protein S6 kinase alpha-5 (Homo sapiens) (UniProt O75582); settings: at 10 µM
[11] = biological target: Ribosomal protein S6 kinase alpha-4 (Homo sapiens) (UniProt O75676); settings: at 1 µM
[12] = biological target: Ribosomal protein S6 kinase alpha-4 (Homo sapiens) (UniProt O75676); settings: at 10 µM
[13] = biological target: SRSF protein kinase 3 (Homo sapiens) (UniProt Q9UPE1); settings: at 1 µM
SRSF protein kinase 3 (Homo sapiens), sequence (Q9UPE1 whole entry): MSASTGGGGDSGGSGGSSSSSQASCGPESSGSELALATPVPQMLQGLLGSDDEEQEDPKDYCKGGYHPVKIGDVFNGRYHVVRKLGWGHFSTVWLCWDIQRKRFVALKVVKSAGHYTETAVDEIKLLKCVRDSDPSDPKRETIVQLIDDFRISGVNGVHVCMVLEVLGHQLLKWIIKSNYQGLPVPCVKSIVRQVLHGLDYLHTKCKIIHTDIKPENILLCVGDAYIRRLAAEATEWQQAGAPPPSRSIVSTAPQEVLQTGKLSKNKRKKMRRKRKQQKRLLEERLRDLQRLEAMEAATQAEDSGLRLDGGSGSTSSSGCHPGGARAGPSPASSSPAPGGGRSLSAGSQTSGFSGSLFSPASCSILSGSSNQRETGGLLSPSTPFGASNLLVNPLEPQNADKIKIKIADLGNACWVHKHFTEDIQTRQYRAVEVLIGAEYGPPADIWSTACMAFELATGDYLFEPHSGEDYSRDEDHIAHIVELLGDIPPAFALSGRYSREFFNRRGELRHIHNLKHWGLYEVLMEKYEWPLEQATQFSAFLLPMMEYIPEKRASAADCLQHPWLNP

[14] = biological target: SRSF protein kinase 3 (Homo sapiens) (UniProt Q9UPE1); settings: at 10 µM
[15] = biological target: T1, Serine/threonine-protein kinase 4 (Homo sapiens) (UniProt Q13043); settings: at 1 µM
T1 sequence (whole entry): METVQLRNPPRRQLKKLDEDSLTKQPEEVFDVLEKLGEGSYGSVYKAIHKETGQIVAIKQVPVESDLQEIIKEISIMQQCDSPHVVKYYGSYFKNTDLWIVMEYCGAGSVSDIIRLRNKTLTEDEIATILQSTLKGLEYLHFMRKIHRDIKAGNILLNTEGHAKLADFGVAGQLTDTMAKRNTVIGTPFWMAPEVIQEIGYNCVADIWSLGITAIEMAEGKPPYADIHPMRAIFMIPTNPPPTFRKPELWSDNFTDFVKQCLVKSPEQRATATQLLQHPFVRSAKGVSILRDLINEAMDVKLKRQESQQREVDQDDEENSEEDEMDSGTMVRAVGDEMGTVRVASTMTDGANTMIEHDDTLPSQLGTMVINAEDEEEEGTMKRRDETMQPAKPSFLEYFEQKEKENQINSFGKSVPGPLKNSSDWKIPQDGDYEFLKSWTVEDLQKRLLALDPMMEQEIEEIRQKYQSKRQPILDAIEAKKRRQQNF

[16] = biological target: T1, Serine/threonine-protein kinase 4 (Homo sapiens); settings: at 10 µM
[17] = biological target: T2, Serine/threonine-protein kinase 3 (Homo sapiens) (UniProt Q13188); settings: at 1 µM
T2 sequence (whole entry): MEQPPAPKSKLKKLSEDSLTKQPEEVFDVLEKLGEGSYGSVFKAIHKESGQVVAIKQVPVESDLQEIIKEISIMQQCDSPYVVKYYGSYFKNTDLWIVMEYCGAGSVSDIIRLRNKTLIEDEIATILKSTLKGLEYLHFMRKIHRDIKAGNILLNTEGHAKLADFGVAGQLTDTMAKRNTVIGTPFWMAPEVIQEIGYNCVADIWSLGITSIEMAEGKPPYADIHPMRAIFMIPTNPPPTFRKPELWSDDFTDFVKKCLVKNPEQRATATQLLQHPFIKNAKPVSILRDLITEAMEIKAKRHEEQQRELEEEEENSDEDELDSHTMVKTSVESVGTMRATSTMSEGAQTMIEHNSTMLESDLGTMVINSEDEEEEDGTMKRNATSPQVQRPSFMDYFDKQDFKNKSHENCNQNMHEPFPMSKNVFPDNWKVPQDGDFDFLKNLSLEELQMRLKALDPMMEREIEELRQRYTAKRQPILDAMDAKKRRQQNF

[18] = biological target: T2, Serine/threonine-protein kinase 3 (Homo sapiens); settings: at 10 µM
[19] = biological target: Serine/threonine-protein kinase 24 (Homo sapiens) (UniProt Q9Y6E0); settings: at 1 µM
Serine/threonine-protein kinase 24 (Homo sapiens), sequence (Q9Y6E0 whole entry, looked up): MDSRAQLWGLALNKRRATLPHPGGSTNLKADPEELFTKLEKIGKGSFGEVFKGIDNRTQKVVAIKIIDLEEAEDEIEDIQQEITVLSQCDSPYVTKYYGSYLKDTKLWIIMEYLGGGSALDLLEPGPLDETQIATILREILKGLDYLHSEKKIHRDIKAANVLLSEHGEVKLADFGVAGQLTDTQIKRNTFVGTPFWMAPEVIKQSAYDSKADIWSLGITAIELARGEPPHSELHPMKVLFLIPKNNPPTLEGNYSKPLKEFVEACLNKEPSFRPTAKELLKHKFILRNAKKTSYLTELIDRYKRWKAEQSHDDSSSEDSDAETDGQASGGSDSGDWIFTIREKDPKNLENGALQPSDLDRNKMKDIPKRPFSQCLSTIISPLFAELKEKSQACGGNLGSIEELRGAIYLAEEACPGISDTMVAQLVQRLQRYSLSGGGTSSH

[20] = biological target: Serine/threonine-protein kinase 24 (Homo sapiens) (UniProt Q9Y6E0); settings: at 10 µM

Myosin light chain kinase, smooth muscle (Homo sapiens), sequence (Q15746 whole entry): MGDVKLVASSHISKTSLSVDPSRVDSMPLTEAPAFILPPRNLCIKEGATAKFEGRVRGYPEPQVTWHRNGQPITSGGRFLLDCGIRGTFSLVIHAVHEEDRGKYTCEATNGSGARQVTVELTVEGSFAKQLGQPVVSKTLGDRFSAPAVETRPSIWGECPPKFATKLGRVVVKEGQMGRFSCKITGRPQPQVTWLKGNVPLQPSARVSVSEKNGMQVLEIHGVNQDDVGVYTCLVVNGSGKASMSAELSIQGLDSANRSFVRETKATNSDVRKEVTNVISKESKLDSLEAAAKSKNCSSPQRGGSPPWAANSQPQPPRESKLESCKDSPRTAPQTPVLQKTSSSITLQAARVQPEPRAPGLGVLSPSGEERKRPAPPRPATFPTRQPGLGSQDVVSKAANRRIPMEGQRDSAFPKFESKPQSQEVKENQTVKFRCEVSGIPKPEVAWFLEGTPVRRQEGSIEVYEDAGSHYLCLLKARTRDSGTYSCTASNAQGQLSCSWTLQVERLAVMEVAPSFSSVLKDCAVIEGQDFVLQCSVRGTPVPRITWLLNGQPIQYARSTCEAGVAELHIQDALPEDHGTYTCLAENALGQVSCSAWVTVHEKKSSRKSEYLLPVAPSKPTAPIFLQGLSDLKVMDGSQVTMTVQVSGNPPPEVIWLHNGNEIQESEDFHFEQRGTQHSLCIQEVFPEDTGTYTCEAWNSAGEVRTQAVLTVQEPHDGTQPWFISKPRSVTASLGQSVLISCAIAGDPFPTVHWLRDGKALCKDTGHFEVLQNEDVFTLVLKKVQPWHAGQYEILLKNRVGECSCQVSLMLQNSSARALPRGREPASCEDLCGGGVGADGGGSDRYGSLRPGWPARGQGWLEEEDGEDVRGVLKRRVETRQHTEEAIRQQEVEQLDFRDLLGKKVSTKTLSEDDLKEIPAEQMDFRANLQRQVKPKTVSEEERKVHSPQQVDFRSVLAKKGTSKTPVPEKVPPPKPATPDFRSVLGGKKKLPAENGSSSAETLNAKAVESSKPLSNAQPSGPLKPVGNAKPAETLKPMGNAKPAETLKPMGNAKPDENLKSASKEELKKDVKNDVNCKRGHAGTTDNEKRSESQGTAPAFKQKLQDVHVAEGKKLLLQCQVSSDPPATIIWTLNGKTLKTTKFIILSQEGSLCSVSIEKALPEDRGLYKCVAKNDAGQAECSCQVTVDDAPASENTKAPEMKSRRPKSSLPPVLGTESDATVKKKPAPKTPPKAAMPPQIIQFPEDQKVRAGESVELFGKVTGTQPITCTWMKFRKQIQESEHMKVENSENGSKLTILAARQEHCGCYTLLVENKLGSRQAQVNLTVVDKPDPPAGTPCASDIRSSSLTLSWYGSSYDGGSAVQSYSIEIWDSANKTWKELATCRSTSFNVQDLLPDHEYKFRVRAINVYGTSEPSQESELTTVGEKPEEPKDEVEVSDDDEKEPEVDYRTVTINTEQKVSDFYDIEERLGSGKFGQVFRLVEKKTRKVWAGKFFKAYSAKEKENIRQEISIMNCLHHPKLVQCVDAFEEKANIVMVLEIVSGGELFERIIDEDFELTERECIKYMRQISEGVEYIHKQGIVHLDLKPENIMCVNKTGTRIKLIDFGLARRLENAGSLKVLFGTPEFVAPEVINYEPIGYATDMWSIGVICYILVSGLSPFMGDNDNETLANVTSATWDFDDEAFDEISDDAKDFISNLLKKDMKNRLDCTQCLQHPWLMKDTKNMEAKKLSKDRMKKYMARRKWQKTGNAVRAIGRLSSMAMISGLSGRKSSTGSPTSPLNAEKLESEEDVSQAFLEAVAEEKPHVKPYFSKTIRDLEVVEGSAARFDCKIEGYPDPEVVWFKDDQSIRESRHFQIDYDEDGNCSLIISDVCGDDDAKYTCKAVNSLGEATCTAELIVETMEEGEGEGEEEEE

Row | Structure (SMILES) | residual activity [1] [%] | residual activity [2] [%] | residual activity [3] [%] | residual activity [4] [%] | residual activity [5] [%] | residual activity [6] [%] | residual activity [7] [%] | residual activity [8] [%] | residual activity [9] [%] | residual activity [10] [%] | residual activity [11] [%] | residual activity [12] [%] | residual activity [13] [%] | residual activity [14] [%] | residual activity [15] [%] | residual activity [16] [%] | residual activity [17] [%] | residual activity [18] [%] | residual activity [19] [%] | residual activity [20] [%]
1 | COC(=O)[C@@]1(O)C[C@H]2O[C@]1(C)n1c3ccccc3c3c4c(c5c6ccccc6n2c5c31)C(=O)NC4 | 1 | 2 | 1 | 0 | 71 | 23 | 33 | 5 | 5 | 0 | -1 | 0 | 11 | 2 | 5 | 1 | 2 | 1 | 14 | 0
2 | O=C1Nc2ccc3ncsc3c2/C1=C/c1c[nH]cn1 | 25 | 11 | 9 | 2 | 104 | 90 | 75 | 49 | 43 | 7 | 20 | 6 | 98 | 68 | 1 | 3 | 2 | 1 | 3 | 0
3 | CCn1cnc2c(Nc3cccc(Cl)c3)nc(N[C@@H]3CCCC[C@@H]3N)nc21 | 94 | 46 | 16 | 2 | – | – | 94 | 78 | – | – | 79 | 60 | 95 | 71 | 64 | 47 | – | 70 | 78 | 59
4 | N/C(=N\[N+](=O)[O-])N/N=C\c1ccc(-c2cccc([N+](=O)[O-])c2)o1 | – | – | – | – | – | – | – | – | – | – | 97 | 84 | – | – | – | – | – | – | 98 | 79
5 | c1cc(-c2cnn3cc(-c4ccc(OCCN5CCCCC5)cc4)cnc23)ccn1 | – | 71 | 78 | 17 | 121 | 118 | 106 | – | 121 | 60 | 103 | 70 | – | – | – | – | – | – | – | –
6 | CCc1nc(-c2ccc(OC)cc2)[nH]c1-c1ccncc1 | – | – | – | – | 115 | 114 | – | – | 108 | 112 | – | – | 123 | 103 | – | 111 | – | – | – | –
7 | CN[C@@H]1C[C@H]2O[C@@](C)([C@@H]1OC)n1c3ccccc3c3c4c(c5c6ccccc6n2c5c31)C(=O)NC4 | 0 | 1 | 0 | 1 | – | – | – | – | – | – | 1 | -1 | – | 40 | – | – | – | – | – | –
8 | COc1cc(OC)c(/C=C2\C(=O)Nc3ccccc32)c(OC)c1 | 88 | 77 | 92 | 65 | – | – | 83 | 84 | – | – | 96 | 94 | 101 | – | 108 | 105 | 102 | 91 | 80 | 76
9 | O=C1c2ccccc2-c2nc3nnnn3nc21 | 79 | 104 | 103 | 102 | 107 | 100 | 116 | – | 145 | – | 108 | 108 | 107 | 83 | 108 | 110 | – | – | – | –
10 | CC(C)(C)c1cc(C=C(C#N)C#N)cc(Br)c1O | – | – | 104 | 97 | 108 | – | 115 | – | 122 | 97 | – | – | 105 | – | 104 | 119 | – | – | – | 100
